Screening results from PubChem.
This is a sample that favours compounds with a hit; in the whole collection about 3% have one here.
14-3-3 Bad PPI – inhibitors of 14-3-3 zeta/Bad binding, primary screen, biochemical, TR-FRET, bovine 14-3-3 zeta | actives 0.71% (n = 220,000) | AID 781, 2007 | TR-FRET 14-3-3zeta/Dy647-pBad peptide displacement, 1 h | inhibition, % at 21.7 µM;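 active means inhibition above about 70%, limit read from the data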;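 further: 0% = full 14-3-3 plus peptide FRET controls and 100% = background without 14-3-3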
Target sequence (P63103 whole entry, looked up): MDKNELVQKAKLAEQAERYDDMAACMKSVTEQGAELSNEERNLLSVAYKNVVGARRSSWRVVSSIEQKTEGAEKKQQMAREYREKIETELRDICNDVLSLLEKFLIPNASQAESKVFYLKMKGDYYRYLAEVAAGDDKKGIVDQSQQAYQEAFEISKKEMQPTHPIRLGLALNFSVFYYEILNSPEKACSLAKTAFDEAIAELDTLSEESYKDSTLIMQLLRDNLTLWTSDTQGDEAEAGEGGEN
Mcl1 Bid PPI – Mcl-1/Bid binding inhibitors, primary screen, biochemical, TR-FRET, 1536-well; Induced myeloid leukemia cell differentiation protein Mcl-1 (Homo sapiens), Q07820; TR-FRET Mcl-1/Bid-Dy647 peptide binding; inhibition, % at 21.7 µM; actives 0.97% (n = 220,000); AID 1021, 2008;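 active means compounds that cut the binding signal by more than half at the single screening dose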;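 further: His-tagged Mcl-1 with europium anti-His antibody binding Bid BH3 peptide; 0% = Mcl-1 plus peptide wells and 100% = peptide-only wells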
Target sequence (Q07820 whole entry, looked up): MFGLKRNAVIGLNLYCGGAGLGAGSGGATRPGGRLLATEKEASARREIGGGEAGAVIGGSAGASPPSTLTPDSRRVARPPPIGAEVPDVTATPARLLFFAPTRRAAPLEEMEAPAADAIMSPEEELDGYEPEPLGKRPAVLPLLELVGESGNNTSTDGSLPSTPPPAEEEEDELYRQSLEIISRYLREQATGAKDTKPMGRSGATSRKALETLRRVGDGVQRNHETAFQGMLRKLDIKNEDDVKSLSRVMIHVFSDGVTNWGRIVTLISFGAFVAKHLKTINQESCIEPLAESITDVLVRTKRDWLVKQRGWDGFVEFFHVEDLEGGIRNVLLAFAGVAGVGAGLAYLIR
Bim-Mcl-1 – inhibitors of Bim peptide binding to Mcl-1, primary screen, biochemical, bead-based flow cytometry, multiplex | Induced myeloid leukemia cell differentiation protein Mcl-1 (Homo sapiens), Q07820 | Bim peptide-Mcl-1 binding | inhibition, % at 10 µM | actives 0.1% (n = 190,000) | AID 1009, 2008; in the data active means inhibition above about 40%;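 further: 0% = no compound tracer wells and 100% = peptide blocker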
Mcl1 Noxa PPI – Mcl-1/Noxa binding inhibitors, primary screen, biochemical, TR-FRET, 1536-well | Induced myeloid leukemia cell differentiation protein Mcl-1 (Homo sapiens), Q07820 | TR-FRET Mcl-1/Noxa peptide binding, 2 h | inhibition, % at 21.7 µM | actives 1.5% (n = 220,000) | AID 1022, 2008;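 active means compounds that cut the protein-peptide binding signal by more than 50% relative to plate controls in a single-dose test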;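 further: His-tagged Mcl-1 with rhodamine Noxa BH3 peptide and terbium anti-His antibody; 0% = Mcl-1 plus Noxa peptide wells and 100% = peptide-only wells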
Arbovirus inh – antivirals against arbovirus infection, primary screen, cell-based, full library, 10K replicate subset. actives 0.37% (n = 200,000). arbovirus infection cell-based antiviral screen. inhibition, % at 10 µM; in the data active means inhibition above about 30%
* = called active by the depositor; ! = a repeat was not active.

Results for Nc1nnc(CC(=O)N/N=C/c2cc([N+](=O)[O-])cc(Br)c2O)s1 ?
14-3-3 Bad PPI: 8; Mcl1 Bid PPI: -56; Bim-Mcl-1: 1; Mcl1 Noxa PPI: 56*; Arbovirus inh: 14

What do the screens show for `N#C/C(=C(/O)c1ccc(-c2cccc([N+](=O)[O-])c2)o1)c1nc2ccccc2s1`?
14-3-3 Bad PPI: 92*; Mcl1 Bid PPI: 15; Bim-Mcl-1: -1; Mcl1 Noxa PPI: 88*; Arbovirus inh: -4

How did Cc1nc2c(sc3nc(N4CCOCC4)c4c(c32)CC(C)(C)OC4)c(-c2ccc(Cl)cc2)c1C(=O)O do in these assays?
14-3-3 Bad PPI: -10; Mcl1 Bid PPI: -6; Mcl1 Noxa PPI: -32

How did CCOc1cc(/C=C2\SC(=O)N(CC(=O)Nc3ccccc3F)C2=O)cc([N+](=O)[O-])c1O do in these assays?
14-3-3 Bad PPI: -2; Mcl1 Bid PPI: -13; Bim-Mcl-1: 0; Mcl1 Noxa PPI: 32; Arbovirus inh: 7

How did COc1ccc2c(c1)c(=O)oc1cc(OCC(=O)N3CCc4ccccc4C3)ccc12 do in these assays?
14-3-3 Bad PPI: 18; Mcl1 Bid PPI: 53*; Bim-Mcl-1: -5; Mcl1 Noxa PPI: 58*; Arbovirus inh: -6

Results for COCCNC(=S)Nc1ccc2nc(N3CCCC3)cc(C)c2c1 ?
14-3-3 Bad PPI: -5; Mcl1 Bid PPI: -75; Bim-Mcl-1: 4; Mcl1 Noxa PPI: 42; Arbovirus inh: 5

Results for O=C1NN(c2ccc(Cl)c(Cl)c2)C(=O)/C1=C/c1cccc(OC(=O)c2cccs2)c1 ?
14-3-3 Bad PPI: 54; Mcl1 Bid PPI: 90*; Bim-Mcl-1: -1; Mcl1 Noxa PPI: 96*; Arbovirus inh: -25

What do the screens show for `COCCCN(C(=S)Nc1cccc(Cl)c1)C(C)c1ccncc1` (centres undefined)?
14-3-3 Bad PPI: -13; Mcl1 Bid PPI: -66; Bim-Mcl-1: -2; Mcl1 Noxa PPI: 9; Arbovirus inh: 3

What do the screens show for `COCCNC(=O)c1c(N)n(/N=C/c2cccs2)c2nc3ccccc3nc12`?
14-3-3 Bad PPI: 22; Mcl1 Bid PPI: 18; Bim-Mcl-1: -1; Mcl1 Noxa PPI: 12; Arbovirus inh: 12

How did COC/C=C/C1=CC2=CC(=O)C(C)(OC(=O)c3cnc4ccccc4n3)C(=O)C2=CN1Cc1ccc(OC)cc1 (centres undefined) do in these assays?
14-3-3 Bad PPI: -3; Mcl1 Bid PPI: -37; Mcl1 Noxa PPI: 57*

Results for CCN1CCCc2cc(CN(CCN3CCOCC3)C(=O)Nc3ccc(C)c(C)c3)ccc21 ?
14-3-3 Bad PPI: 13; Mcl1 Bid PPI: -35; Bim-Mcl-1: -2; Mcl1 Noxa PPI: -2; Arbovirus inh: 3

How did O=C(Nc1ccccc1)c1nccn1Cc1ccc(F)cc1 do in these assays?
14-3-3 Bad PPI: 2; Mcl1 Bid PPI: 2; Bim-Mcl-1: -1; Mcl1 Noxa PPI: -6; Arbovirus inh: -14

Results for Cc1nc2scc(-c3ccccc3)c2c(=O)n1N ?
14-3-3 Bad PPI: 7; Mcl1 Bid PPI: 8; Bim-Mcl-1: 0; Mcl1 Noxa PPI: 12; Arbovirus inh: -10

Results for CC(NS(=O)(=O)c1cccc(Cl)c1)C(=O)N(C)C1CCN(C)CC1 (centres undefined) ?
14-3-3 Bad PPI: -10; Mcl1 Bid PPI: -14; Bim-Mcl-1: 1; Mcl1 Noxa PPI: 53*; Arbovirus inh: -1

How did CCN(CC)c1ccc(CNc2nc3ccccc3n2C)cc1 do in these assays?
14-3-3 Bad PPI: 1; Mcl1 Bid PPI: 97*; Mcl1 Noxa PPI: 11

Results for C#CCSc1ncc(S(=O)(=O)c2ccccc2)c(=O)[nH]1 ?
14-3-3 Bad PPI: -3; Mcl1 Bid PPI: 13; Bim-Mcl-1: -2; Mcl1 Noxa PPI: 8; Arbovirus inh: 30*

How did CCN(c1ccc(NC(=O)COC(=O)c2cccs2)cc1)C(C)C do in these assays?
14-3-3 Bad PPI: -8; Mcl1 Bid PPI: -44; Bim-Mcl-1: 0; Mcl1 Noxa PPI: 87*; Arbovirus inh: 12

How did CCCS(=O)(=O)c1ccc(COC(=O)c2ccc(NC(C)=O)cc2)cc1 do in these assays?
14-3-3 Bad PPI: 5; Mcl1 Bid PPI: -17; Bim-Mcl-1: 4; Mcl1 Noxa PPI: 4; Arbovirus inh: -2

What do the screens show for `Cc1cccc(CN2CCc3c(OCC(=O)NCc4ccco4)cccc3C2=O)c1`?
14-3-3 Bad PPI: 6; Mcl1 Bid PPI: 95*; Bim-Mcl-1: -7; Mcl1 Noxa PPI: 3; Arbovirus inh: -4

Results for Cc1ccc(-c2n[nH]c(=S)n2/N=C/C=C\c2ccccc2[N+](=O)[O-])cc1 ?
14-3-3 Bad PPI: 39; Mcl1 Bid PPI: -27; Bim-Mcl-1: -2; Mcl1 Noxa PPI: -15; Arbovirus inh: 2

How did Cc1nn(-c2ccccc2)c2sc(C(=O)O)cc12 do in these assays?
14-3-3 Bad PPI: 23; Mcl1 Bid PPI: 9; Bim-Mcl-1: 0; Mcl1 Noxa PPI: 2; Arbovirus inh: 4

What do the screens show for `CCC(=O)OCCNc1cc(SCCC(=O)OC)c2nonc2c1[N+](=O)[O-]`?
14-3-3 Bad PPI: 6; Mcl1 Bid PPI: -4; Bim-Mcl-1: -1; Mcl1 Noxa PPI: 15; Arbovirus inh: -7

What do the screens show for `CN(C)CCCNc1ccc(-c2nn(C)c(=O)c3ccccc23)cc1[N+](=O)[O-]`?
14-3-3 Bad PPI: -3; Mcl1 Bid PPI: -22; Bim-Mcl-1: 0; Mcl1 Noxa PPI: 11; Arbovirus inh: -12

What do the screens show for `Cc1cc(C)c[n+](-c2nc3ccccc3nc2C(=C=[N-])C#N)c1`?
14-3-3 Bad PPI: -4; Mcl1 Bid PPI: -30; Bim-Mcl-1: 46*!; Mcl1 Noxa PPI: 23; Arbovirus inh: 10

Results for CCOc1ccc(-n2c(=S)sc3c(=O)[nH]c(SCC(=O)N4CCC(C)CC4)nc32)cc1 ?
14-3-3 Bad PPI: -17; Mcl1 Bid PPI: 14; Bim-Mcl-1: -1; Mcl1 Noxa PPI: -7; Arbovirus inh: -1

What do the screens show for `O=C(O)c1cccc(S(=O)(=O)Nc2ccc3[nH]c(=O)[nH]c3c2)c1`?
14-3-3 Bad PPI: -2; Mcl1 Bid PPI: -72; Mcl1 Noxa PPI: 40

How did CCOc1c(Cl)cc(Cl)cc1CNCCNCCO do in these assays?
14-3-3 Bad PPI: 72*; Mcl1 Bid PPI: 8; Bim-Mcl-1: -2; Mcl1 Noxa PPI: 30; Arbovirus inh: 6

Results for O=C(COc1cccnc1[N+](=O)[O-])c1ccc(Cl)s1 ?
14-3-3 Bad PPI: 25; Mcl1 Bid PPI: 80*; Mcl1 Noxa PPI: 82*

How did CCCCc1nc2ccc(S(=O)(=O)O)cc2[nH]1 do in these assays?
14-3-3 Bad PPI: 0; Mcl1 Bid PPI: 20; Mcl1 Noxa PPI: 24

Results for CCOc1ccc(C(=O)Nc2cc(-c3nc4ccccc4[nH]3)ccc2C)cc1[N+](=O)[O-] ?
14-3-3 Bad PPI: 75*; Mcl1 Bid PPI: -5; Bim-Mcl-1: -2; Mcl1 Noxa PPI: 3; Arbovirus inh: -5
